In PubChem BioAssay (Tox21):
Results filed as inconclusive are left out. Values without a mark were called inactive. Calls of active or inactive are those of the source. Unless noted, calls come from the whole dose curve; as a rule, active = well fitted curve in the direction sought with a large enough effect in the repeat runs; inconclusive = weak or mixed curves; inactive = no such curve, though single readings can be large; an effect the other way counts as inactive or inconclusive.

tested on: not listed separately; experiment: qHTS assay to identify small molecule antagonists of the estrogen receptor alpha (ER-alpha) signaling pathway using the BG1 cell line (AID 743080; calls by dose curve;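 note: BG1 cells stimulated with 17beta-estradiol alongside compound; nearly all actives have a fitted effect of over 25% in size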); conditions: BG1Luc4E2 ERE-luciferase antagonist mode, luminescence; series mostly up to 70.3 µM; activity change, negative = inhibition: at the top concentration
Summary of the method: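 After 5 days in phenol-red-free 10% charcoal-stripped FBS medium, BG1-Luc-4E2 cells were seeded, left 24 h at 37 C, co-treated with compounds and 17beta-estradiol for 21.5 h, then assayed for viability and luciferase.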
% is set by controls: 0 for no effect and ±100 for the full control effect.

Compound | activity change, negative = inhibition
O=C1CCCCC1C1CCCCC1 (configuration not stated) | 5.47%
CCCCN1C[C@H](O)[C@@H](O)[C@H](O)[C@H]1CO | -8.72%
CNCCC(Oc1ccccc1OC)c1ccccc1 (configuration not stated) | -6.06%
CCCCCCCCCCCCOCCOS(=O)(=O)O | -4.11%
CC(C)C(=O)OCC(C)(C)C(O)C(C)C (configuration not stated) | -7.6% [at 95 µM]
CCCCNc1ccc(C(=O)OCCN(CC)CC)cc1 | 0.898%
CCCc1c2oc(C(=O)O)cc(=O)c2cc2c(=O)cc(C(=O)O)n(CC)c12 | -3.21%
CC(C)CCCCCCc1ccc(OCCOCCO)cc1 | -8.35% [at 95 µM]
CCCNC(C)(C)COC(=O)c1ccccc1 | 1.11%
CO[C@@]1(NC(=O)CSCC#N)C(=O)N2C(C(=O)O)=C(CSc3nnnn3C)CS[C@@H]21 | 0.713%
O=C(Cl)c1cccc([N+](=O)[O-])c1 | -10.4%
CC(=O)N(CC(O)CN(C(C)=O)c1c(I)c(C(=O)NCC(O)CO)c(I)c(C(=O)NCC(O)CO)c1I)c1c(I)c(C(=O)NCC(O)CO)c(I)c(C(=O)NCC(O)CO)c1I (configuration not stated) | -12.8% [at 32.5 µM]
O=C(C(Cl)Cl)N1CCOC12CCCCC2 | -8.85%
CCCCC(CC)COC(=O)COc1cc(Cl)c(Cl)cc1Cl (configuration not stated) | 1.08%
CC(=O)N[C@@H](CC(C)C)C(=O)O | 1.61%
CCN(CC)CCNC(=O)COc1ccc(Cl)cc1 | 11.3%
C[C@@H]1CN(c2c(F)c(F)c3c(=O)c(C(=O)O)cn(C4CC4)c3c2F)C[C@H](C)N1 | -0.483%
CN1CCN(C2=Nc3ccccc3Oc3ccc(Cl)cc32)CC1 | 0.444% [at 32.5 µM]

tested on: not listed separately; experiment: qHTS assay to identify small molecule antagonists of the estrogen receptor alpha (ER-alpha) signaling pathway using the BG1 cell line - cell viability counter screen (AID 743081); conditions: BG1Luc4E2 viability, CellTiter-Fluor, 22 h; series mostly up to 70.3 µM; activity change, negative = cytotoxicity: at the top concentration;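 note: compound given together with 17beta-estradiol as the ER stimulus; nearly all actives have a fitted effect of over 45% in size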; note: potency is the fitted concentration of half-maximal effect

Compound | activity change, negative = cytotoxicity | Potency
O=C1CCCCC1C1CCCCC1 (configuration not stated) | 23.8% | 
CC(C)NC[C@@H](O)COc1cccc2ccccc12 | -1.58% | 
CNCCC(Oc1ccccc1OC)c1ccccc1 (configuration not stated) | -13.6% | 
CC(C)Nc1nc(N)nc(Cl)n1 | 15.1% | 
CCCCCCCCCCCCOCCOS(=O)(=O)O | 2.34% | 
CC(C)C(=O)OCC(C)(C)C(O)C(C)C (configuration not stated) | -2.44% [at 95 µM] | 
CN(C)CCOc1ccccc1Cc1ccccc1 |  | 2370 nM (active)
CN1C(=O)CC(c2ccccc2)C1=O (configuration not stated) | -5.69% | 
CCCC1CCC(=O)O1 (configuration not stated) | 8.48% | 
NCCC(O)(P(=O)(O)O)P(=O)(O)O | 0.245% | 
CCCCCCCCCCCCCCCCOP(=O)([O-])OCC[N+](C)(C)C | 3.58% | 
CCCc1c2oc(C(=O)O)cc(=O)c2cc2c(=O)cc(C(=O)O)n(CC)c12 | 11.3% | 
CC(C)CCCCCCc1ccc(OCCOCCO)cc1 | -7.89% [at 95 µM] | 
C1CSCCS1 | 14.5% | 
CCCCc1ccc2nc(NC(=O)OC)[nH]c2c1 | -11.2% [at 32.5 µM] | 
C1CCOC1 | 10.5% [at 95 µM] | 

Compound | activity change, negative = cytotoxicity | Potency
Nc1ccc(Oc2ccc(N)c(N)c2)cc1 | -7.4% | 
CCCNC(C)(C)COC(=O)c1ccccc1 | 0.117% | 
OCc1c2ccccc2cc2ccccc12 | 4.13% [at 95 µM] | 
CO[C@@]1(NC(=O)CSCC#N)C(=O)N2C(C(=O)O)=C(CSc3nnnn3C)CS[C@@H]21 | -1.13% | 
Cc1ccc(C=O)s1 | -2.94% | 
O=C(Cl)c1cccc([N+](=O)[O-])c1 | 2.18% | 
CC(=O)N(CC(O)CN(C(C)=O)c1c(I)c(C(=O)NCC(O)CO)c(I)c(C(=O)NCC(O)CO)c1I)c1c(I)c(C(=O)NCC(O)CO)c(I)c(C(=O)NCC(O)CO)c1I (configuration not stated) | 16.4% [at 32.5 µM] | 
O=C(C(Cl)Cl)N1CCOC12CCCCC2 | -8.15% | 
CC(C)(C)c1ccc(OC(=O)c2ccccc2O)cc1 | 2.97% | 
CCCCC(CC)COC(=O)COc1cc(Cl)c(Cl)cc1Cl (configuration not stated) | -0.717% | 
CC(=O)N[C@@H](CC(C)C)C(=O)O | -1.51% | 
CCN(CC)CCNC(=O)COc1ccc(Cl)cc1 | -16.6% | 
Cn1cnc2c(F)c(Nc3ccc(Br)cc3Cl)c(C(=O)NOCCO)cc21 | 5.97% | 
C[C@@H]1CN(c2c(F)c(F)c3c(=O)c(C(=O)O)cn(C4CC4)c3c2F)C[C@H](C)N1 | -9.17% | 
CN1CCN(C2=Nc3ccccc3Oc3ccc(Cl)cc32)CC1 | -1.88% [at 32.5 µM] | 

target: Aromatase (Homo sapiens) (UniProt P11511); experiment: qHTS assay to identify aromatase inhibitors (AID 743083); conditions: MCF-7 aro ERE, testosterone-driven ERE luciferase, 24 h; series mostly up to 70.3 µM; activity, negative = inhibition: at the top concentration; note: nearly all actives have a fitted effect of over 55% in size
Sequence (P11511 whole entry, looked up): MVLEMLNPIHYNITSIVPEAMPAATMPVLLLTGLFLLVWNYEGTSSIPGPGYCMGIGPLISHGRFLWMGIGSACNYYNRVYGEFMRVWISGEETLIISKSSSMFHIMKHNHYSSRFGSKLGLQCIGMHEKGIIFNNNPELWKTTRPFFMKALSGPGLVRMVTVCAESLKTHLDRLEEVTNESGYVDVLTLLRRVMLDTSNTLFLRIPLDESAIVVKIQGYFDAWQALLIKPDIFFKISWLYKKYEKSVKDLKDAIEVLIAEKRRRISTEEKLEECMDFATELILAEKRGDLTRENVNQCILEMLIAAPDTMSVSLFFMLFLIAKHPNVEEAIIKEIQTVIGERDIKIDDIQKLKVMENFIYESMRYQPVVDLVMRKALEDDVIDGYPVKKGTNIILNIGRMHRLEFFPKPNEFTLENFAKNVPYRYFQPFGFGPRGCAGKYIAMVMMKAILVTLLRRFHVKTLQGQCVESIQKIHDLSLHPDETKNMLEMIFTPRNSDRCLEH

Compound | activity, negative = inhibition
O=C1CCCCC1C1CCCCC1 (configuration not stated) | -0.326%
CC(C)NC[C@@H](O)COc1cccc2ccccc12 | -1.4%
CCCCN1C[C@H](O)[C@@H](O)[C@H](O)[C@H]1CO | 15.2%
CNCCC(Oc1ccccc1OC)c1ccccc1 (configuration not stated) | 4.76%
CC(C)Nc1nc(N)nc(Cl)n1 | -2.06%
CCCCCCCCCCCCOCCOS(=O)(=O)O | -1.17%
CC(C)C(=O)OCC(C)(C)C(O)C(C)C (configuration not stated) | -12.2% [at 95 µM]
CN(C)CCOc1ccccc1Cc1ccccc1 | -14.4%
CN1C(=O)CC(c2ccccc2)C1=O (configuration not stated) | -0.818%
CCCC1CCC(=O)O1 (configuration not stated) | 21.7%
CCCCNc1ccc(C(=O)OCCN(CC)CC)cc1 | 2.53%
NCCC(O)(P(=O)(O)O)P(=O)(O)O | -4.97%
CCCCCCCCCCCCCCCCOP(=O)([O-])OCC[N+](C)(C)C | 0.931%
CCCc1c2oc(C(=O)O)cc(=O)c2cc2c(=O)cc(C(=O)O)n(CC)c12 | -1.19%
C1CSCCS1 | -0.491%
O=C(CC(=O)C(F)(F)F)c1ccccc1 | 84% [at 95 µM]
CCCCc1ccc2nc(NC(=O)OC)[nH]c2c1 | 73.2% [at 32.5 µM]

Compound | activity, negative = inhibition
C1CCOC1 | -0.905% [at 95 µM]
CCCNC(C)(C)COC(=O)c1ccccc1 | 0.63%
OCc1c2ccccc2cc2ccccc12 | 85.7% [at 95 µM]
CO[C@@]1(NC(=O)CSCC#N)C(=O)N2C(C(=O)O)=C(CSc3nnnn3C)CS[C@@H]21 | -3.3%
Cc1ccc(C=O)s1 | 0.287%
O=C(Cl)c1cccc([N+](=O)[O-])c1 | -9.63%
CC(=O)N(CC(O)CN(C(C)=O)c1c(I)c(C(=O)NCC(O)CO)c(I)c(C(=O)NCC(O)CO)c1I)c1c(I)c(C(=O)NCC(O)CO)c(I)c(C(=O)NCC(O)CO)c1I (configuration not stated) | -0.633% [at 32.5 µM]
O=C(C(Cl)Cl)N1CCOC12CCCCC2 | -0.22%
CC(C)(C)c1ccc(OC(=O)c2ccccc2O)cc1 | 54.4%
CCCCC(CC)COC(=O)COc1cc(Cl)c(Cl)cc1Cl (configuration not stated) | -1.67%
CC(=O)N[C@@H](CC(C)C)C(=O)O | 1.53%
CCN(CC)CCNC(=O)COc1ccc(Cl)cc1 | 1.62%
CN1CCC[C@@H]1Cc1c[nH]c2ccc(CCS(=O)(=O)c3ccccc3)cc12 | -1.22%
Cn1cnc2c(F)c(Nc3ccc(Br)cc3Cl)c(C(=O)NOCCO)cc21 | 31.8%
C[C@@H]1CN(c2c(F)c(F)c3c(=O)c(C(=O)O)cn(C4CC4)c3c2F)C[C@H](C)N1 | 18.3%
CN1CCN(C2=Nc3ccccc3Oc3ccc(Cl)cc32)CC1 | -14.6% [at 32.5 µM]
